Assay results published in PubChem BioAssay AID463213 (Sanford-Burnham Center for Chemical Genomics, 2010).
The whole screen tested about 7,400 compounds, of which about 4,100 (55%) were called active. So high a share suggests a set chosen from earlier hits. These entries were drawn from the full list. Values without a mark were called inactive.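 The calls were made as follows: active = inhibition of yeast growth at or above a set limit in either of two repeat tests at 20 µM; inactive = the rest.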

Experiment: tim10-1 ts yeast growth inhibition, retested – single concentration, luminescence, S. cerevisiae, confirmation (AID 463213);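 also: tim10-1 mutant grown at permissive 25 °C to find synthetic lethal compounds; 0% = DMSO yeast wells and 100% = medium wells without yeast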
Details: S. cerevisiae tim10-1 ts strain growth, BacTiter-Glo, 24 h; at 20 µM; active compounds read high

Row | Compound | inhibition
1 | CSc1ccc(S(=O)(=O)NCc2ccc(Cl)cc2)cc1 | 30.4% (active)
2 | Cc1nc(-c2ccc(Cl)cc2)sc1C(=O)CBr | 55.2% (active)
3 | Fc1cccc(Cl)c1CSc1ccc(-c2ccco2)nn1 | 39.5% (active)
4 | O=C(Nc1ccccc1)c1nnsc1S(=O)(=O)c1ccc(Cl)cc1 | 85.3% (active)
5 | CC1(C)CCSC(/C=C/c2ccccc2)=N1 | 49.4% (active)
6 | CCCCC(=O)Nc1nc(C)c(-c2csc(Nc3ccc(Cl)cc3)n2)s1 | 31% (active)
7 | COc1ccc(C(=O)Nc2ccc(-n3nncc3C(C)(C)C)cc2)cc1 | 38.6% (active)
8 | COc1ccccc1C1SCCN1C(=O)c1ccc([N+](=O)[O-])cc1 (stereo not given) | 15.9%
9 | O=C(c1cccs1)N(C(=O)c1cccs1)c1ccccn1 | 20.9%
10 | Cc1cccc(NC(=O)c2ccc([N+](=O)[O-])o2)c1 | 50.1% (active)
11 | Cc1nnnn1/C(=C\c1ccccc1)C(=O)OCC(=O)N1CC2(C)CC1CC(C)(C)C2 (stereo not given) | 48.4% (active)
12 | Cc1cc(N)n2nc(-c3ccc(C(C)(C)C)cc3)cc2n1 | 42% (active)
13 | CCCc1cc(-c2nc(-c3ccc(C)cc3)cs2)ccn1 | 34.8% (active)
14 | Cc1ccc(NC(=O)CCOc2ccccc2)cc1S(=O)(=O)Nc1ccccc1Cl | 29.1%
15 | COC(C/C=C/C(=O)[C@@H](C)OCc1ccccc1)OC | 43.7% (active)
16 | OC(CNCC1CCCO1)Cn1c2ccc(Br)cc2c2cc(Br)ccc21 (stereo not given) | 3.65%
17 | Cc1[nH]c2ccccc2c1C(=O)COC(=O)c1c(-c2ccccc2)noc1C | 45.4% (active)
18 | COc1ccc(NCc2nnc(SCc3ccccc3)n2-c2ccc(OC)cc2)cc1 | 38.9% (active)
19 | CCCCCC1CCC(c2nnc(SCC(C)=O)o2)CC1 (stereo not given) | 39.2% (active)
20 | O=C(CC(O)(C(F)(F)F)C(F)(F)F)Nc1ccc(Cl)c(Cl)c1 | 88.2% (active)

Row | Compound | inhibition
21 | Cn1c(CCCOc2ccc(Cl)cc2Cl)n[nH]c1=S | 17.5%
22 | O=c1oc(-c2ccco2)nc2sc3c(c12)CCCCC3 | 3.45%
23 | COc1cccc(C(=O)Nc2cc3c(cc2Br)OCCCO3)c1 | 9.95%
24 | COc1ccc(-c2oc3ncn(Cc4ccco4)c(=N)c3c2-c2ccc(OC)cc2)cc1 | 17.6%
25 | COc1ccc(N2C(=O)CC(Sc3n[nH]c(-c4ccc(C)cc4)n3)C2=O)cc1 (stereo not given) | 24.7%
26 | O=C(Oc1c(-c2ccco2)oc2ccccc2c1=O)c1cccnc1 | 42.6% (active)
27 | CCCCNC(=S)N/N=C1\CCCCc2ccccc21 | 22.1%
28 | CCOc1cccc(-c2nn3c(-c4ccccn4)nnc3s2)c1 | 39% (active)
29 | O=C(COc1ccccc1F)NNC(=O)c1ccc(N2CCCCC2)c([N+](=O)[O-])c1 | 25.8%
30 | COC(=O)c1ccc(NC(=O)c2ccccc2NS(=O)(=O)c2ccccc2)cc1 | 19.4%
31 | O=C1OC(/C=C/c2ccccc2)=NC/1=C/c1ccco1 | 3%
32 | CCOc1ccc2nc(N3CCCN(C(=O)Nc4ccccc4C)CC3)c(C#N)cc2c1 | 26.7%
33 | Cc1onc(NC(=O)c2ccc([N+](=O)[O-])o2)c1Br | 45.9% (active)
34 | O=C(COc1ccccc1Cl)N1N=C(c2cccs2)CC1c1ccco1 (stereo not given) | 27.8%
35 | COc1ccc(C(=O)Nc2ccccc2C(=O)N/N=C/c2ccccc2OC)cc1 | 56.6% (active)
36 | Cc1ccc(S/C(=N\S(=O)(=O)c2ccc(Cl)cc2)c2ccccc2)cc1 | 35.6% (active)
37 | O=C(CCCN1C(=O)/C(=C/c2ccccc2)SC1=S)Nc1ccc(O)cc1 | 28.7% (active)
38 | S=c1[nH]nc(CSCc2ccc(Cl)cc2Cl)n1-c1ccccc1 | 24.7%
39 | COc1ccccc1C(=O)NC(=S)Nc1ccccc1N1CCCCC1 | 19.4%
40 | CCCCC(O)(CCCC)C(=O)NN(C(=O)CCl)c1ccccc1 | 36.3% (active)

Row | Compound | inhibition
41 | COc1cc([N+](=O)[O-])ccc1NC(=O)COC(=O)CCOc1ccc(C)cc1 | 63.3% (active)
42 | CCCCCCCCCCCCCCCC(=O)OC/C=C(C)/C=C/C=C(C)/C=C/C1=C(C)CCCC1(C)C | 17.2%
43 | Cc1ccc2c(N)c(C(=O)c3ccccc3)sc2n1 | 29.6%
44 | CC(C)CC(=O)NC(=S)Nc1ccc(F)cc1F | 24.9%
45 | CC1CCCC(C)N1C(=O)CN1CCN(c2nc(-c3ccc(F)cc3)cs2)CC1 (stereo not given) | 37.2% (active)
46 | O=c1nc2s/c(=C\c3ccco3)c(=O)n2nc1Cc1ccccc1 | 66.9% (active)
47 | Cc1cccc(NC(=S)Nc2ccc(Cl)c(Cl)c2)c1 | 50.9% (active)
48 | O=C(Cc1ncc(C(F)(F)F)cc1Cl)Nc1cccc(Br)c1 | 30.4%
49 | CCOC(=O)N1CCC(N2Cc3cccc(C(=O)Nc4c(C)cccc4CC)c3C2=O)CC1 | 16.6%
50 | c1ccc(-c2cn3c(n2)CCc2ccc4cccnc4c2-3)cc1 | 30.3% (active)
51 | Cc1[nH][nH]c(=O)c1C(c1ccc(-c2ccc(Cl)cc2)o1)c1c(C)[nH][nH]c1=O | 29%
52 | Cc1ccccc1Nc1nnc(SCC(=O)c2cc3ccccc3o2)s1 | 33.8% (active)
53 | Cc1cccc(OCCNC(=S)NC(=O)c2cccnc2)c1 | 27.1%
54 | COc1cc(NS(=O)(=O)c2ccc3ccccc3c2)c2ncccc2c1 | 27.8%
55 | Cc1ccc(-c2ccc(/C=C(\C#N)C(N)=S)o2)c([N+](=O)[O-])c1 | 48.3% (active)
56 | Cc1ccc(Oc2nc(-c3ccccn3)nc3ccccc23)cc1 | 35.5% (active)
57 | CCN1/C(=C\c2ccc3ccccc3[n+]2CC)Sc2cc(C)ccc21 | 59% (active)
58 | Cc1[nH]n(C(N)=S)c(=O)c1N=Nc1ccc(Cl)cc1Cl | 61.3% (active)
59 | CCOC(=O)c1ccccc1N1C(=O)C2Sc3[nH]c(=O)sc3C(/C=C/c3ccccc3)C2C1=O (stereo not given) | 15.4%
60 | CCOC(=O)C(=Cc1ccccc1OC)C(=O)OCC | 30.1% (active)
